From PubChem BioAssay (NCI)
The panel holds about 83,000 compounds, 20% with a hit somewhere; the sample as a whole holds those more often.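 A percent growth of 40 corresponds to 60% growth inhibition; 0 means no net growth; -100 means all cells died. Active threshold: below 10.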 A number with no mark means an inactive call. Calls of active or inactive are those of the source.

How the values were obtained:
Assay in all cases: NCI-60 one-dose screen, 48 h (100 = growth as untreated, 0 = no growth, -100 = all killed)
Settings in all cases: 10 µM unless noted
[1] = test system: T-47D breast
[2] = test system: BT-549 breast
[3] = test system: MDA-MB-435 melanoma
[4] = test system: SW-620 colon
[5] = test system: MCF7 breast
[6] = test system: HCT-116 colon
[7] = test system: HCC-2998 colon
[8] = test system: KM12 colon

| SMILES | growth [1] | growth [2] | growth [3] | growth [4] | growth [5] | growth [6] | growth [7] | growth [8] |
| --- | --- | --- | --- | --- | --- | --- | --- | --- |
| COc1ccc2c(O)c(/C=C3\N=Nc4ccccc43)oc2c1C[C@H]1CCNC[C@H]1F | 83.3% | 71.2% | 35.4% | 15.6% | 12.1% | 26.7% | 49.7% | 2.5% (active) |
| Fc1ccc2c(c1)c(-c1nc(-c3c[nH]c4ncccc34)cs1)cn2CCCN1CCOCC1 | 38.1% | 69.5% | -17.1% (active) | 24.9% | 22% | 40.4% | – | 22.5% |
| O=C1/C=C/[C@@H](O)[C@@H]2C[C@@H](O)C[C@H]2/C=C/CCC[C@H](CCOCc2ccccc2)O1 | 15.6% | 7.15% (active) | 7.86% (active) | -23.8% (active) | -10.3% (active) | -71.1% (active) | – | -60.5% (active) |
| FC(F)(F)c1[nH]ncc1-c1nc2c(N3CCCCC3)cc3[nH]ncc3c2c2c1CCCC2 | -4.06% (active) | -52.7% (active) | 10.8% | 6.31% (active) | 3.33% (active) | 3.74% (active) | – | 11.1% |
| COc1ccc(C2=Nc3c/c(=C\c4c(O)[nH]c5cc(Cl)ccc45)ccc3=N2)cc1 | 71.7% | 77.5% | 3.01% (active) | 57.9% | 36.2% | 70.7% | – | 49.5% |
| CCOC(=O)c1c(NC(=O)c2ccc(C(C)(C)C)cc2)sc2cc(O)ccc12 | 82.7% | 94.7% | 97.4% | 91.7% | 88.4% | 92.7% | 104% | 86% |
| COc1ccc2nc3ccccc3c(NCc3ccc(F)cc3)c2c1 | 36.5% | 35% | 23.9% | 14.7% | -27.7% (active) | 8.89% (active) | – | 28.7% |
| CC(C(=O)O)n1c(O)c(C=Nc2cccnc2)sc1=S (stereo not drawn) | 81.2% | 89.2% | 100% | 102% | 86.7% | 89.4% | – | 98.7% |
| COc1cc(Nc2ncccc2NC(=O)c2cn(Cc3cccc(Oc4ccccc4)c3)nn2)cc(OC)c1 | 65% | 85.5% | -6.08% (active) | 86.1% | 49.3% | 91.1% | – | 62.2% |
| Cn1cc(-c2csc(-c3cn(C(=O)OC(C)(C)C)c4ccccc34)n2)c2ccnc(Cl)c21 | 29.1% | 84.2% | 78.8% | 56.2% | 33.3% | 30% | – | 50.4% |
| CCCCCCCC/C=C\CCCCCCCCOc1ccccc1CC(=O)NCC[N+]1(C)CCCCC1 | 59.9% | 47.9% | 41.5% | 61.1% | 80% | 48.2% | – | 22.5% |
| O=c1oc2c(cnc3ccccc32)cc1-c1cccs1 | 95.9% | 96.9% | 103% | 103% | 98.1% | 91.1% | – | 105% |
| CC(CN)[C@@H]1CC[C@]2(CO)CC[C@]3(C)[C@H](CC[C@@H]4[C@@]5(C)CCC(N)C(C)(C)[C@@H]5CC[C@]43C)[C@@H]12 (stereo partly drawn) | 6% (active) | 44.9% | -29.2% (active) | -75.7% (active) | -71.2% (active) | -81.2% (active) | – | -73.5% (active) |
| CCOC(=O)c1c(C)c2c(n1C)CSc1cc(S(=O)(=O)c3ccccc3)c(=O)[nH]c1-2 | 12.3% [100 µM] | 3.95% [100 µM] (active) | 19.3% [100 µM] | 35.9% [100 µM] | 13.8% [100 µM] | 11% [100 µM] | – | 16.5% [100 µM] |
| O=C(/C=C/c1ccccc1)Nc1ncc(Cc2ccccc2)s1 | 26.1% | 42.9% | -40.9% (active) | 24.6% | 17.2% | 11.6% | – | 6.06% (active) |
| Cc1cccc(N2CCN(C(=S)c3ccc4c(c3)OCO4)CC2)c1 | 32.9% | 32.9% | -20.9% (active) | 8.2% (active) | 12.5% | 13.6% | – | 21.5% |
| CCN(C(=O)N1CCN(c2cc3c(cc2F)c(=O)c(C(=O)O)cn3C2CC2)CC1)c1nc(-c2ccc(C)cc2)cs1 | 25.5% | -11.3% (active) | 16.2% | 18.5% | 6.09% (active) | 12.4% | – | 10.6% |

| SMILES | growth [1] | growth [2] | growth [3] | growth [4] | growth [5] | growth [6] | growth [7] | growth [8] |
| --- | --- | --- | --- | --- | --- | --- | --- | --- |
| Cn1c(=O)c2c(c3ccccc31)OC(N)=C(C#N)C21C(=O)c2ccccc2C1=O | 96.3% | 87.2% | 98.4% | 82.3% | 90% | 92.2% | 101% | 95.2% |
| CC1O[C@@H]2C[C@@](O)([C@H]1O)n1c3ccccc3c3c4c(c5c6ccccc6n2c5c31)C(=O)NC4=O (stereo partly drawn) | 8.92% (active) | 36.3% | 43.1% | 35.4% | – | 15.6% | 73.4% | 22.8% |
| COc1ccc(Nc2ncc(C(N)=O)c(NCCCNC(=O)C3CCC3)n2)cc1 | 102% | 24.5% | 84% | 50.9% | – | 54% | 98.5% | 29.3% |
| COC(=O)C1=Nc2ccc(F)cc2/C1=C\c1sc(Nc2ccc(O)cc2)nc1O | 62.4% | 35% | 0.954% (active) | 65.9% | – | 64% | 79.3% | 49.5% |
| CCN(CC)CCCNCc1cc(-c2ccccc2)nc2cc(Cl)ccc12 | -82.5% (active) | 40.1% | -39.7% (active) | -0.394% (active) | – | -16.5% (active) | -29.1% (active) | 14.5% |
| CN1CCN(Cc2cc(NC(=O)c3cccc(C#Cc4cccc5[nH]nc(N)c45)c3)cc(C(F)(F)F)c2)CC1 | 49% | 46% | -21.4% (active) | -45.2% (active) | – | -86.8% (active) | -70.9% (active) | 13.7% |
| O=C1Nc2ccc(F)cc2/C1=C\c1nc(-c2ccccc2F)n2ccccc12 | 88% | 102% | 101% | 44.9% | – | 44.2% | 100% | 97.2% |
| Cc1cccc(-n2c(C)nc3ccc(N4CCCNC4=O)cc3c2=O)c1 | 103% | 108% | 104% | 104% | – | 102% | 109% | 111% |
| CC(C)CSc1oc(-c2ccccc2)nc1S(=O)(=O)c1ccccc1 | 62.4% | 102% | 105% | 97.2% | – | 81.9% | – | 96% |
| C=CCn1c(SCC(=O)Nc2ccc(C(=O)/C=C/c3ccc(OC)cc3)cc2)nnc1-c1ccccc1 | 57.3% | 43.8% | 49% | 97.7% | – | 9.87% (active) | 102% | 82.6% |
| C=C(c1ccc(C(=O)O)cn1)c1cc2c(cc1C)C(C)(C)CCC2(C)C | 81.5% | 86.4% | 92.6% | 117% | – | 82.3% | 126% | 86.1% |
| CCOC(=O)N1CCN(S(=O)(=O)c2oc(-c3ccc(Cl)cc3)nc2C#N)CC1 | 65.4% | 92.2% | 98.6% | -49% (active) | – | 14.1% | 104% | 108% |
| Cn1cc(-c2nc(-c3c[nH]c4ccncc34)cs2)c2cc(Br)ccc21 | -54.1% (active) | 84.2% | -81.4% (active) | -71.8% (active) | – | -89.7% (active) | -68.9% (active) | -83.8% (active) |
| CN1CCN(c2ccc3c(c2)nc(NNC(=O)c2cnccn2)c2cccn23)CC1 | 37.9% | 41.2% | 32.6% | 34.1% | – | 23.1% | – | 19.3% |
| CCN1C(=O)N(CC)C2C1NN=C1SCC(=O)N12 (stereo not drawn) | 31.9% | 102% | 99.1% | 73.7% | – | 9.44% (active) | – | 105% |
| CC(C)=CC(=O)N[C@@H]1CC2CCC3C(CC[C@@]4(C)C3CC[C@@H]4C(C)N(C)C)[C@@]2(C)C[C@@H]1O (stereo partly drawn) | 22.3% | 66.1% | 12.6% | 28.2% | – | 27.1% | 52% | 38.2% |
| CCN(CC)CCOc1ccc(Nc2ncc3cc(-c4ccc(O)cc4)c(=O)n(C)c3n2)cc1 | 67.4% | 30.1% | 61.1% | -33.7% (active) | – | 32% | 86.8% | 37.2% |
